PubChem BioAssay AID485338 (The Scripps Research Institute Molecular Screening Center, 2010)
Potency and affinity values are given separately. Activity calls are given as the source filed them.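 Rule for the calls: active = mean inhibition of cell viability at 10 µM of at least 40% (some results past the limit were not filed as active); inactive = the rest.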

experiment: cytotoxicity in DLD-1 colorectal cells, late-stage follow-up, cytotoxicity control for KLF5 inhibitor project, cell-based, luminescence, round 1 (AID 485338); details: DLD-1 viability, CellTiter-Glo ATP luminescence; series mostly up to 20 µM

Structure (SMILES) | outcome
Cc1ccc2nc(NC(=O)CCCc3nc4ccccc4s3)sc2c1 | inactive
CCCc1ccc(-c2ccc(/C=C/C(=O)O)cc2)nc1 | inactive
CCOC(=O)c1sc(NC(=O)c2ccc3ncsc3c2)nc1C | inactive
COC(=O)c1ccc2nc(Nc3nc4ccc(F)cc4s3)sc2c1 | inactive
